Among the data in PubChem BioAssay (EPA / NIEHS) are AC50 and outcome values, retold here.

Assay [1] in a line: APR_HepG2_CellCycleArrest_24hr: Apredica 24-hour HepG2 Assay for Cell Cycle Arrest (AID 2282905).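 Note: cell cycle arrest scored as ratio of 2N to 4N nuclear DNA content.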 Conditions: imaging, actives raise or lower the signal. In short, it runs like this: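 Step one: dose HepG2 with test compounds, 0.39–200 uM, 0.5% DMSO, 24 hr. Step two: fix, permeabilize, stain nuclei with Hoechst 33342. Step three: image six fields per well at 20x, quantify DNA content, fit bidirectionally relative to DMSO.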

Assay [2] can be described thus: APR_HepG2_NuclearSize_24hr: Apredica 24-hour HepG2 Assay for Nuclear Size (AID 2282907). Conditions: high-content imaging, actives raise or lower the signal. In short, it runs like this: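 After fixation and permeabilization, 24-hr-treated HepG2 cells were stained with Hoechst 33342 and imaged on an ArrayScan (20x). Doses spanned 0.39–200 uM in duplicate. Nuclear diameter changes in either direction were fitted relative to 0.5% DMSO controls.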

The nature of assay [3]: APR_HepG2_CellLoss_24hr: Apredica 24-hour HepG2 Assay for Cell Loss (AID 2282908).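 For AC50: fit in both directions so a hit may be cell loss or gain.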 To be noted: high-content imaging. Put shortly: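 Duplicate wells received compound at ten concentrations (0.39–200 uM; final DMSO 0.5% v/v). After fixation with formaldehyde, nuclei stained with Hoechst 33342 were imaged at 20x. Loss or gain of cell count was fitted relative to DMSO controls.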

A short description of assay [4]: APR_HepG2_MicrotubuleCSK_24hr: Apredica 24-hour HepG2 Assay for Microtubule CSK Stabilty (AID 2282909). Conditions: HepG2 microtubule cytoskeleton imaging, actives raise or lower the signal. Put shortly: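 Microtubule stability is scored from tubulin immunofluorescence in fixed HepG2 cells imaged at 20x. Cells receive ten compound concentrations up to 200 uM for 24 h; taxol and DMSO serve as positive and negative controls.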

Assay [5] can be described thus: APR_HepG2_MitoticArrest_24hr: Apredica 24-hour HepG2 Assay for Mitotic Arrest (AID 2282910). Conditions: high-content imaging, actives raise or lower the signal. In short, it runs like this: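 Treatment lasted 24 hr in the human HepG2 line at 0.39–200 uM, solvent held at 0.5% DMSO. Fixed cells were stained with Hoechst 33342 and anti-phospho-histone H3, imaged at 20x, and analysed by gain- or loss-of-signal fitting against DMSO.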

Assay [6] can be described thus: APR_HepG2_MitoMembPot_24hr: Apredica 24-hour HepG2 Assay for Mitochondrial Membrane Potential (AID 2282911). Conditions: imaging, actives raise or lower the signal. Put shortly: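 HepG2 human liver cells were exposed 24 hr to compounds at 0.39–200 uM (final DMSO 0.5% v/v) in duplicate. MitoTracker Red CMXRos (250 nM, 30 min) was loaded before formaldehyde fixation; fluorescence was imaged by ArrayScan HCS and fitted bidirectionally versus DMSO.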

Assay [7] can be described thus: APR_HepG2_p53Act_24hr: Apredica 24-hour HepG2 Assay for p53 Activation (AID 2282913).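 Note: p53 protein immunofluorescence averaged per cell in HepG2 with Hoechst nuclei.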 To be noted: high-content imaging, actives raise or lower the signal. In short, it runs like this: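 HepG2 cells exposed 24 hr to compounds at 0.39–200 uM (10 concentrations, duplicate), final DMSO 0.5% v/v. After formaldehyde fixation and Triton permeabilization, p53 was immunolabeled (sheep anti-p53, Cy5 secondary) with Hoechst 33342 nuclear counterstain, then imaged by high-content fluorescence microscopy.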

A short description of assay [8]: APR_HepG2_CellCycleArrest_72hr: Apredica 72-hour HepG2 Assay for Cell Cycle Arrest (AID 2282914). Conditions: high-content imaging, actives raise or lower the signal. Put shortly: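 HepG2 cells were exposed to compounds at 0.39–200 uM (0.5% v/v DMSO final, duplicates) for 72 hr, fixed in 3.7% formaldehyde, permeabilized and stained with Hoechst 33342. Nuclear DNA content was quantified by high-content imaging; gain or loss of signal was fitted bidirectionally against DMSO.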

The nature of assay [9]: APR_HepG2_CellLoss_72hr: Apredica 72-hour HepG2 Assay for Cell Loss (AID 2282915). To be noted: high-content imaging. In short, it runs like this: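 HepG2 cells were exposed for 72 hr to compounds at 0.39–200 uM (ten concentrations, duplicate) in 0.5% v/v final DMSO. Nuclei were stained with Hoechst 33342 after 3.7% formaldehyde fixation, imaged at 20x, and counted; fits bidirectional versus DMSO.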

The nature of assay [10]: APR_HepG2_P-H2AX_72hr: Apredica 72-hour HepG2 Assay for H2AX Phosphorylation (AID 2282916).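 Note: phospho-histone H2A.x immunostain intensity per cell marking DNA damage.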 Conditions: imaging, actives raise or lower the signal. In short, it runs like this: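 Phospho-H2A.x imaging endpoint in HepG2 after 72 hr compound exposure (0.39–200 uM, duplicate wells). Activity derived by bidirectional curve fitting with DMSO as baseline.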
A short description of assay [11]: APR_HepG2_MitoMembPot_72hr: Apredica 72-hour HepG2 Assay for Mitochondrial Membrane Potential (AID 2282917). Conditions: imaging, actives raise or lower the signal. In short, it runs like this: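 HepG2 cells exposed 72 h to compounds at 0.39–200 uM (0.5% v/v DMSO, duplicates); MitoTracker Red CMXRos 250 nM loaded 30 min before 3.7% formaldehyde fixation, imaged by HCS fluorescence. Bidirectional fit versus DMSO.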

A short description of assay [12]: APR_HepG2_MitoticArrest_72hr: Apredica 72-hour HepG2 Assay for Mitotic Arrest (AID 2282918). To be noted: high-content imaging, actives raise or lower the signal. Put shortly:
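HepG2 cells were exposed for 72 hr to compound at 0.39–200 uM (10 concentrations, duplicate) in 0.5% v/v DMSO, fixed in 3.7% formaldehyde, immunostained for phospho-histone H3 with Hoechst 33342 and imaged by high-content fluorescence; bidirectional fits versus DMSO.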

Assay [13] can be described thus: APR_HepG2_MicrotubuleCSK_72hr: Apredica 72-hour HepG2 Assay for Microtubule CSK Stabilty (AID 2282919). To be noted: HepG2 microtubule cytoskeleton, high-content imaging, actives raise or lower the signal. In short, it runs like this:
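Ten-point dosing (0.39–200 uM, 0.5% DMSO) of HepG2 for 72 hr, with taxol as the cytoskeletal positive control. The cells were formaldehyde-fixed and then stained with alpha-tubulin/Cy5 and Hoechst. Imaging at 20x used a −2 um Z offset for tubulin.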

The nature of assay [14]: APR_HepG2_P-H2AX_24hr: Apredica 24-hour HepG2 Assay for H2AX Phosphorylation (AID 2282920). To be noted: high-content imaging, actives raise or lower the signal. Put shortly:
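HepG2 human liver cells were exposed for 24 hr to compounds at 0.39–200 uM in duplicate, with 0.5% v/v DMSO final. Fixed cells were immunostained for phospho-histone H2A.x plus Hoechst 33342, imaged by HCS fluorescence, and fitted bidirectionally against DMSO.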

The nature of assay [15]: APR_HepG2_StressKinase_72hr: Apredica 72-hour HepG2 Assay for Stress Kinase (AID 2282921). To be noted: HepG2 stress kinase (phospho-c-Jun) imaging, actives raise or lower the signal. In short, it runs like this: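 Stress kinase signal reflects nuclear phospho-c-Jun staining in fixed, permeabilized cells exposed 72 h to compound at 0.39–200 uM; DMSO-normalized, fitted for increases or decreases.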

A short description of assay [16]: APR_HepG2_StressKinase_24hr: Apredica 24-hour HepG2 Assay for Stress Kinase (AID 2282922). Conditions: HepG2 stress kinase (phospho-c-Jun) imaging, actives raise or lower the signal. In short, it runs like this:
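After 24 hr compound treatment (up to 200 uM, final DMSO 0.5% v/v), HepG2 cells are fixed and multiplex-labeled; phospho-c-Jun intensity is captured by high-content fluorescence imaging and analyzed relative to DMSO.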

Assay [17] is described as follows: APR_HepG2_p53Act_72hr: Apredica 72-hour HepG2 Assay for p53 Activation (AID 2282923).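 Note: average cellular p53 protein immunofluorescence intensity in HepG2 cells.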 To be noted: high-content imaging, actives raise or lower the signal. In short, it runs like this: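 Fixed-cell p53 staining (sheep primary, Cy5 secondary) measured by fluorescence imaging following 72 hr treatment at 0.39–200 uM in 0.5% DMSO; DMSO served as negative control and baseline.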

Assay [18] can be described thus: APR_HepG2_MitoMass_72hr: Apredica 72-hour HepG2 Assay for Mitochondrial Mass (AID 2282924).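 Note: MitoTracker Red CMXRos stain intensity per cell imaged as mitochondrial mass.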 To be noted: high-content imaging, actives raise or lower the signal. Put shortly: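 Steps: treat HepG2 72 hr (0.39–200 uM, duplicate wells); load MitoTracker Red CMXRos, 250 nM, 30 min; fix with 3.7% formaldehyde, permeabilise with 0.5% Triton X-100; capture images, nuclei via Hoechst 33342; fit bidirectionally against DMSO.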

Assay [19] is described as follows: APR_HepG2_NuclearSize_72hr: Apredica 72-hour HepG2 Assay for Nuclear Size (AID 2282925). To be noted: high-content imaging, actives raise or lower the signal. In short, it runs like this: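 Compounds (0.39–200 uM, final DMSO 0.5%) were applied to HepG2 for 72 hr. Cells were then formaldehyde-fixed, permeabilized and labelled with Hoechst 33342. Nuclear diameter was quantified from six images per well.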

The structures appear in SMILES notation. Calls of active or inactive are those of the source. Rule for the calls: active = hit-call score of the fitted dose curve at least 0.9, where 1 is the maximum; inactive = score below 0.9.

In the case of `CC(C)(C)CC(C)(C)c1ccc(O)cc1`, the half-maximal activity concentration (AC50) in assay [1] is 161 µM (active); in [2], 52.3 µM (active); in [3], 46 µM (active); in [5], 49.6 µM (active); in assay [6] it was 25.3 µM (active); in [7], 35 µM (active). Besides, the AC50 in [8] is 32 µM (active); in assay [9], 43.4 µM (active). In addition, the molecule was called inactive in assay [4], in assay [10], in assay [11], in assay [12], in assay [13] and in assay [14]. The molecule was classed as inactive in [15], in [16], in assay [17], in [18] and in assay [19].
Regarding `CC(C)(OO)c1ccccc1`, the AC50 was 78.4 µM (active) in assay [1]; 65.1 µM (active) in [2]; 72.2 µM (active) in [3]; 75.3 µM (active) in [4]; 71.4 µM (active) in [5]; 96.2 µM (active) in assay [6]. Moreover, the AC50 was 65.8 µM (active) in [7]; 88.8 µM (active) in assay [8]; 59.9 µM (active) in assay [9]; 56.7 µM (active) in assay [10]; 59.4 µM (active) in assay [12]; 69.3 µM (active) in assay [14]. Further, the results for the half-maximal activity concentration (AC50) in assay [15] and in assay [17] were 49.4 µM (active) and 45.7 µM (active), respectively. For the same molecule, the call in [11], in assay [13], in assay [16], in [18] and in assay [19] was inactive.
For `CCC(=O)C(CC(C)N(C)C)(c1ccccc1)c1ccccc1` (configuration not stated), the AC50 in assay [1] is 25.1 µM (active); in assay [9] it was 73.6 µM (active); in assay [10] it was 73.5 µM (active); in assay [12], 75.6 µM (active); in [13], 81.3 µM (active); in assay [15], 78.9 µM (active). The half-maximal activity concentration (AC50) in [17] is 69.8 µM (active). The call in assay [2], in assay [3], in assay [4], in assay [5], in [6] and in assay [7] was inactive. Moreover, the result in [8], in assay [11], in assay [14], in [16], in assay [18] and in assay [19] was inactive.

Broadly, the AC50 is the concentration giving half of the maximal activity seen.
